The full data set covers some 7,900 targets. This sample favours those with a hit. About 0.6% of all pairs of compound and target were hits. Unmarked numbers belong to inactive results.
Assays:
Test in all cases: log2 fold change, soluble protein after heating vs DMSO (PISA); higher = thermal stabilisation; K562 cells, 10 uM, 30 min; active = over 0.2 and 3.5 SD of the protein, either way, in both replicates (recomputed)
erlotinib = compound: C#Cc1cccc(Nc2ncnc3cc(OCCOC)c(OCCOC)cc23)c1 [erlotinib]
Procedure, shortened: (§1)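 Soluble protein was quantified by TMTpro 16plex LC-MS/MS after channel sums were equalised. It was obtained as the supernatant after 21,000xg for 90 min from pooled aliquots of K562 cells (2×10^6 cells/mL, 10 μM compound, 30 min) heated for 3 min across 48°C-58°C and extracted in PBS with 0.5% NP-40 at 4°C. Thermal stability values are relative to control samples and come from duplicates. They are given as log2 fold changes.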

[1] = compound: C/C(=N\NC(=O)C1=CC(=CC=C1)S(=O)(=O)N2CCOCC2)/C3=C(C=CC(=C3)Cl)O
Procedure, shortened: as §1

[2] = compound: C1=CC(=C(C=C1Cl)C2=NC3=NC=CN=C3C(=N2)NC4=CC=NC=C4)F
Procedure, shortened: as §1

[3] = compound: C1=CC(=CC=C1C2=NC3=C(N2)C=C(C=C3)C(=O)N)OC4=CC=C(C=C4)Cl
Procedure, shortened: as §1

[4] = compound: C1=CC2=C(C=CC(=C2)/C=C\3/C(=O)NC(=NCC4=CC=CS4)S3)N=C1
Procedure, shortened: as §1

[5] = compound: C1=CC2=NC=CN=C2C=C1/C=C/3\C(=O)NC(=O)S3
Procedure, shortened: as §1

[6] = compound: C1=CC=C(C=C1)C2=NC(=C(N2)C3=CC=NC=C3)C4=CC(=C(C=C4)Cl)O
Procedure, shortened: as §1

[7] = compound: C1=CC=C2C(=C1)C3=NNC4=CC=CC(=C43)C2=O
Procedure, shortened: as §1

[8] = compound: C1CCN(C1)C(=O)NC2=CC=CC(=C2)NC3=NC=C(C(=N3)NCCC4=CN=CN4)Br
Procedure, shortened: as §1

[9] = compound: C1CN(CCC1(CC2=CC=C(C=C2)Cl)N)C3=NC=NC4=C3C=CN4
Procedure, shortened: as §1

Chain of UniProt Q7L0Y3 (Q7L0Y3 whole entry, looked up): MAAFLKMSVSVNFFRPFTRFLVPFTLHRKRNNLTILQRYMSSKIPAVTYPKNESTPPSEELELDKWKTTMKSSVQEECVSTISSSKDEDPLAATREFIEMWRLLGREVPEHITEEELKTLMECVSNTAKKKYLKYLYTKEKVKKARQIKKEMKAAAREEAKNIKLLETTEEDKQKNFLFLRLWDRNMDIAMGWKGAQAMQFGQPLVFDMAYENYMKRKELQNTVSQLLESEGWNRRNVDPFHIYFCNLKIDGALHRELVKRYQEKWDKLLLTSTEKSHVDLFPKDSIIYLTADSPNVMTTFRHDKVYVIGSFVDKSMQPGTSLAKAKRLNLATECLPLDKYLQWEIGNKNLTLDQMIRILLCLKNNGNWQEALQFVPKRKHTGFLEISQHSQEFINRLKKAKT
Chain of UniProt A3KMH1 (A3KMH1 whole entry, looked up): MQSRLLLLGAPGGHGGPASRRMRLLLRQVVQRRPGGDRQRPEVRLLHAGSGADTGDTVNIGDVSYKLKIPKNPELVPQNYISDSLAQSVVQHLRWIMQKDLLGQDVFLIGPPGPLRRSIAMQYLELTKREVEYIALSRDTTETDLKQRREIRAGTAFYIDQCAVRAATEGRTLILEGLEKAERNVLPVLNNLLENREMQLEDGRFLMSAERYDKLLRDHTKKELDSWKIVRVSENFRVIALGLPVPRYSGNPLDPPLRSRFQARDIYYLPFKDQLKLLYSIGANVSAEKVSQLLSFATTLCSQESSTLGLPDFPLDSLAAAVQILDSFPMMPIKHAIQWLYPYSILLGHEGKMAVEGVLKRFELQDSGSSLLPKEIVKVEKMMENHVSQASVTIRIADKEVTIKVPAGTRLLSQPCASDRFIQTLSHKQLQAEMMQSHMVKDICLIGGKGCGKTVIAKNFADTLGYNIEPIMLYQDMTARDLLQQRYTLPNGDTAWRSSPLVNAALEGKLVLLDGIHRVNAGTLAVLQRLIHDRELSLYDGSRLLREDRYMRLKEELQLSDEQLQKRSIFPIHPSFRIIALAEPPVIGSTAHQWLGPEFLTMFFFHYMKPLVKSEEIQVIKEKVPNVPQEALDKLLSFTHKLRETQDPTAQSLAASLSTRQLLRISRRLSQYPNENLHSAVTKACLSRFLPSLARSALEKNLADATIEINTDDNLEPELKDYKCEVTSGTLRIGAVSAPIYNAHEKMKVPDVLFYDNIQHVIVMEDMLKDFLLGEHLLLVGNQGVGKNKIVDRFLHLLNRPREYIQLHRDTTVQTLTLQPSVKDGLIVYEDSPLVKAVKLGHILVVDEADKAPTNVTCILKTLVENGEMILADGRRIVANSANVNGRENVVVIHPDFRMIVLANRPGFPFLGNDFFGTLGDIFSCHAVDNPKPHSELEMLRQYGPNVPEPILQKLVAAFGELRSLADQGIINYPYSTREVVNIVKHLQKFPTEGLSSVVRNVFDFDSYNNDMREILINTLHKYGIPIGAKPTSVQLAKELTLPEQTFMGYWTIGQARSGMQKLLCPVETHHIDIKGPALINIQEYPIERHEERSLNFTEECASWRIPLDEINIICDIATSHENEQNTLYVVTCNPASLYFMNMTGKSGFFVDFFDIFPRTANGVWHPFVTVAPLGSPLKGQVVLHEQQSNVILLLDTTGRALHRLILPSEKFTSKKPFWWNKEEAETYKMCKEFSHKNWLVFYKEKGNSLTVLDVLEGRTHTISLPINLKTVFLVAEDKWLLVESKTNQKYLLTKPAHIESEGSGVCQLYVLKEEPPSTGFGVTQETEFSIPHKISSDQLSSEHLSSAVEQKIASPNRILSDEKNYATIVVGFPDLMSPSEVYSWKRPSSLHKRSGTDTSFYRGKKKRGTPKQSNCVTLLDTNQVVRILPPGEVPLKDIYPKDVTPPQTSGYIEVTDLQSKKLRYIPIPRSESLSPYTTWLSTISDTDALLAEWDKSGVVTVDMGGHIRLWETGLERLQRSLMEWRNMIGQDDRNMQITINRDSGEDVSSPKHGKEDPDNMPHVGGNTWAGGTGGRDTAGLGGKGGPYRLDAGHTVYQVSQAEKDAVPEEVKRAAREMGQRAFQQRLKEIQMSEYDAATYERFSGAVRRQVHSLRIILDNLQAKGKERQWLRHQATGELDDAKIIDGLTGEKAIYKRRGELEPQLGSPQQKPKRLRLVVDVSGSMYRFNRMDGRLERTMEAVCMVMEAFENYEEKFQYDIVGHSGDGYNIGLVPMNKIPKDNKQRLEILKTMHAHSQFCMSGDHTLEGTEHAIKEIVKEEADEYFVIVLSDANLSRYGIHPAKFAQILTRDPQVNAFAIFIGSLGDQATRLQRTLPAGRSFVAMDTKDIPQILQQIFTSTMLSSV
Chain of UniProt Q9UL33 (Q9UL33 whole entry, looked up): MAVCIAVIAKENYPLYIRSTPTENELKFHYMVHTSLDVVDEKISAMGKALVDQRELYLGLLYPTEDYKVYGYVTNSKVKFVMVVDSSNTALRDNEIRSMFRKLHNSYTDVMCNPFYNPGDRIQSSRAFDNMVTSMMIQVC
Chain of UniProt P28908 (P28908 whole entry, looked up): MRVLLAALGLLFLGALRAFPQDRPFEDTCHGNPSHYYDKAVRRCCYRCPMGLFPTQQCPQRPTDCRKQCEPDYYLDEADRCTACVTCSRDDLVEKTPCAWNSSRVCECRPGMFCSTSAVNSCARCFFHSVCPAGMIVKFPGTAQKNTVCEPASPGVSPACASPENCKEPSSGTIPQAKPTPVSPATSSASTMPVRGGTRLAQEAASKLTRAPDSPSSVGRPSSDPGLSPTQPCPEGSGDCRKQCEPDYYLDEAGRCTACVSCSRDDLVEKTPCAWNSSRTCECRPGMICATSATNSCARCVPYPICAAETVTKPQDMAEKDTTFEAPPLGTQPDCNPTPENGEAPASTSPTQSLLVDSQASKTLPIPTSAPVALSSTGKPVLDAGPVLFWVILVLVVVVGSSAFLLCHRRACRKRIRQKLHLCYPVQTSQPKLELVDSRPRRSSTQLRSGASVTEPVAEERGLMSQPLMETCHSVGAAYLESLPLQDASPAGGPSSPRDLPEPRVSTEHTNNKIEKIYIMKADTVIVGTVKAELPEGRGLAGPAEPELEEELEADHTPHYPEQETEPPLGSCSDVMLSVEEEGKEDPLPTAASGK
Chain of UniProt O15213 (O15213 whole entry, looked up): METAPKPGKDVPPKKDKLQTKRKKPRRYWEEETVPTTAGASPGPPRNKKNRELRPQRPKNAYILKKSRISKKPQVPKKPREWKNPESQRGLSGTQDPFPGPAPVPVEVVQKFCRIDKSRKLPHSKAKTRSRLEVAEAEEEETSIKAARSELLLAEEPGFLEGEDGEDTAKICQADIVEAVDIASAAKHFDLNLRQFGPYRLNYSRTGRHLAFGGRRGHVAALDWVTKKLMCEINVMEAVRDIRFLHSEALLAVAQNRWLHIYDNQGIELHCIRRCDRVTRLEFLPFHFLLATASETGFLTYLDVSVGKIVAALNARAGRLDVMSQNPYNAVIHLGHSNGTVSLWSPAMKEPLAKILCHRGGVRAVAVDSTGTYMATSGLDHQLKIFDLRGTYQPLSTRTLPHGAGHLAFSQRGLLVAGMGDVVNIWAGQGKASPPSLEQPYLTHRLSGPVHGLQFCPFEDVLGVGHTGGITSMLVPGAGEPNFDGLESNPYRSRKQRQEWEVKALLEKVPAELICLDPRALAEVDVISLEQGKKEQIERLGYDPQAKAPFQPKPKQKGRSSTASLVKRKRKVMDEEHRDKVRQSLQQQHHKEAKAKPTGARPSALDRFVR
Chain of UniProt Q9Y6I4 (Q9Y6I4 whole entry, looked up): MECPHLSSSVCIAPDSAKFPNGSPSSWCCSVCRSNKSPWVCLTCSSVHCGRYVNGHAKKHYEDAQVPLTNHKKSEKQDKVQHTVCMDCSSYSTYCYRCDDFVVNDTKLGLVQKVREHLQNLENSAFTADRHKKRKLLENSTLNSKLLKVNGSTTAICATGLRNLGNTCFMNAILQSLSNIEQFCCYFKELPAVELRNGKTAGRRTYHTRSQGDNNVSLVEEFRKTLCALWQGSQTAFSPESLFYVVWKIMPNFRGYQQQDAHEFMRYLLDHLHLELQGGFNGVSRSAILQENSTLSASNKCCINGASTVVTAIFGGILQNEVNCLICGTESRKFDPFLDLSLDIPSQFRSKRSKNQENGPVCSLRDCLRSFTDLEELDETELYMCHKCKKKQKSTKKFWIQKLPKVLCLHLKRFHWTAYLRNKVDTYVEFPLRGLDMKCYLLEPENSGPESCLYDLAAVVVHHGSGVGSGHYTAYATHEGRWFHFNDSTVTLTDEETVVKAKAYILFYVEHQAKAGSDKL
Chain of UniProt Q9BV38 (Q9BV38 whole entry, looked up): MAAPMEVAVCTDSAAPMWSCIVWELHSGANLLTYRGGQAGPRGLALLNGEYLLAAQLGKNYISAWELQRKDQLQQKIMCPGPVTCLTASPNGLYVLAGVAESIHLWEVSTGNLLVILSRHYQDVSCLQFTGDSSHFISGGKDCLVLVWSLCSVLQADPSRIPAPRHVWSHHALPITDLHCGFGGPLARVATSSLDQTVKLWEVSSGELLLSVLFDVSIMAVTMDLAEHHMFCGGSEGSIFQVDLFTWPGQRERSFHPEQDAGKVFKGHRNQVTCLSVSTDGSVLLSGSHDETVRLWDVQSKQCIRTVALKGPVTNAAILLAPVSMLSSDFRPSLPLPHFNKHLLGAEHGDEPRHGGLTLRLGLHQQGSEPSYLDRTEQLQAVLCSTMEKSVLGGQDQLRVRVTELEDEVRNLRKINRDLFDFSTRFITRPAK
Chain of UniProt Q8NEZ2 (Q8NEZ2 whole entry, looked up): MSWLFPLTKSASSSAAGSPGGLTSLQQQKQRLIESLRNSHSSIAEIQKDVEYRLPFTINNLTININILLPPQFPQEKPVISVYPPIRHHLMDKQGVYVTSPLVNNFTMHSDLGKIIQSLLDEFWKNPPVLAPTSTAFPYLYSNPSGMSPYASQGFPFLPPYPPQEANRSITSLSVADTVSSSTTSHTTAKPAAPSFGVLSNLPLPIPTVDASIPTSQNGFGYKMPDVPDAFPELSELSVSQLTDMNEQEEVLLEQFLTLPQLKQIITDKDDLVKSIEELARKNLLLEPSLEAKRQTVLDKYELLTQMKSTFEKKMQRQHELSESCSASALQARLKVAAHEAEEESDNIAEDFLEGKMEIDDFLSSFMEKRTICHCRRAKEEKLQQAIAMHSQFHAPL

| Target | log2 fold change (erlotinib) | log2 fold change [1] | log2 fold change [2] | log2 fold change [3] | log2 fold change [4] | log2 fold change [5] | log2 fold change [6] | log2 fold change [7] | log2 fold change [8] | log2 fold change [9] |
| --- | --- | --- | --- | --- | --- | --- | --- | --- | --- | --- |
| TNFRSF8 (UniProt P28908) | 0.009 | 0.017 | -0.015 | 0.006 | -0.109 | 0.024 | -0.062 | -0.061 | -0.046 | 0.05 |
| WNK1 isoform 7 (UniProt Q9H4A3) | 0.043 | 0.014 | 0.012 | -0.003 | 0.026 | 0.006 | -0.046 | 0.021 | -0.028 | -0.02 |
| VWA8 (UniProt A3KMH1) | 0.077 | 0.037 | 0.017 | -0.036 | 0.108 | 0.008 | 0.017 | 0.069 | -0.009 | 0.042 |
| WDR18 (UniProt Q9BV38) | 0.058 | 0.039 | 0.024 | -0.015 | -0.111 | 0.031 | -0.045 | 0.011 | -0.035 | 0.065 |
| VPS35L (UniProt Q7Z3J2) | 0.011 | -0.004 | -0.072 | 0.025 | 0.044 | 0.059 | 0.014 | 0.012 | -0.047 | 0.071 |
| USP3 (UniProt Q9Y6I4) | 0.099 | 0.114 | 0.121 | 0.004 | -0.062 | 0.014 | 0.057 | -0.052 | 0.007 | 0.095 |
| WDR4 (UniProt P57081) | 0.058 | 0.106 | 0.131 | -0.012 | -0.046 | 0.223 | 0.061 | 0.011 | 0.031 | 0.053 |
| TMEM161B (UniProt Q8NDZ6) | 0.037 | -0.074 | 0.013 | -0.021 | -0.054 | 0.018 | 0.159 | -0.026 | -0.053 | -0.03 |
| WAPL isoform 3 (UniProt Q7Z5K2) | 0.031 | 0.017 | 0.048 | -0.037 | 0.057 | 0.144 | 0.059 | -0.012 | -0.217 | -0.062 |
| XPOT (UniProt O43592) | -0.035 | 0.069 | 0.005 | -0.058 | 0.037 | 0.065 | -0.047 | -0.026 | -0.005 | -0.088 |
| TRMT10C (UniProt Q7L0Y3) | -0.015 | 0.066 | 0.09 | 0.062 | 0.009 | -0.007 | 0.036 | 0.036 | -0.008 | 0.009 |
| TMEM263 (UniProt Q8WUH6) | 0.093 | 0.024 | 0.024 | -0.012 | 0.058 | -0.013 | 0.02 | -0.101 | 0.036 | 0.022 |
| UBAP1 isoform 4 (UniProt Q9NZ09) | 0.001 | 0.127 | 0.013 | 0.049 | 0.025 | 0.027 | -0.02 | 0.024 | 0.058 | -0.093 |
| UFL1 (UniProt O94874) | 0.06 | 0.075 | 0.037 | -0.03 | 0.021 | 0.021 | 0.069 | 0.096 | -0.012 | -0.101 |
| VARS2, A0A0G2JL52 | 0.012 | 0.006 | -0.002 | 0 | 0.046 | -0.006 | 0.026 | 0.003 | 0.006 | -0.01 |
| TRAPPC2L (UniProt Q9UL33) | 0.193 | 0.062 | -0.037 | -0.273 | -0.047 | 0.001 | -0.096 | -0.008 | -0.083 | -0.031 |
| VPS37A (UniProt Q8NEZ2) | 0.127 | 0.113 | -0.042 | -0.097 | -0.054 | 0.059 | 0.098 | 0.044 | 0.036 | 0.008 |
| TXN2 (UniProt Q99757) | -0.035 | -0.022 | 0.093 | -0.032 | 0.086 | 0.098 | -0.02 | 0.029 | 0.029 | 0.005 |
| U2AF1 isoform 2 (UniProt Q01081) | 0.015 | 0.119 | -0.02 | -0.036 | -0.038 | 0.015 | 0.036 | -0.036 | -0.071 | -0.071 |
| XPNPEP1 isoform 3 (UniProt Q9NQW7) | -0.005 | -0.069 | 0.067 | 0.022 | 0.076 | -0.003 | 0.048 | 0.04 | 0 | 0.033 |
| UBA6 | 0.011 | 0.099 | 0.06 | 0.038 | 0.014 | -0.037 | 0.014 | 0.015 | -0.024 | -0.015 |
| TOP2A isoform 4 (UniProt P11388) | 0.008 | -0.124 | -0.429 | 0.094 | -0.061 | 0.23 | 0.077 | 0.053 | 0.073 | -0.219 |
| TYW1 (UniProt Q9NV66) | -0.045 | 0.012 | 0.055 | 0.057 | 0.003 | 0.009 | 0.042 | 0.057 | -0.041 | 0.022 |
| TMEM223 (UniProt A0PJW6) | 0.005 | 0.052 | -0.018 | 0.002 | -0.009 | 0.013 | -0.007 | 0.01 | 0.007 | -0.038 |
| UFM1 isoform 2 (UniProt P61960) | -0.132 | 0.108 | 0.06 | 0.14 | 0.07 | 0.032 | – | -0.003 | 0.08 | 0.004 |
| UBE4B isoform 4 (UniProt O95155) | -0.01 | 0.026 | 0.041 | -0.016 | 0 | 0.055 | 0.026 | -0.013 | -0.008 | -0.025 |
| VDAC1 (UniProt P21796) | -0.006 | 0 | 0.039 | -0.003 | -0.023 | 0.006 | -0.004 | 0.005 | 0.006 | 0.067 |
| WDR46 (UniProt O15213) | -0.209 | -0.231 | -0.816 (active) | 0.008 | -0.154 | 0.065 | -0.055 | 0.052 | 0.057 | -0.087 |
| XRCC1 (UniProt P18887) | 0.036 | -0.392 | 0.04 | 0.046 | 0.304 | – | -0.035 | 0.042 | 0.043 | 0.117 |
| TNFAIP8 isoform 4 (UniProt O95379) | 0.019 | 0.071 | 0.087 | -0.028 | 0.039 | 0.017 | -0.015 | -0.07 | 0.003 | 0.023 |

Source: the supplement of paper PMC10849652
